Assay outcomes from PubChem.
HPGD block = HPGD (human) dehydrogenase inhibition; P15428; purified HPGD, NADH fluorescence kinetic, PGE2 substrate; Potency, µM, hits mostly inhibitors; 4.3% of 150,000 active; AID 894; active = well fitted inhibition curve with a large enough effect, not every such curve was filed as active; inconclusive = small, poorly fitted or top-dose-only effect, or another doubt; inactive = no such curve, though single readings can be large or run the other way
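20 nM HPGD preincubated 15 min at room temperature with compound in 50 mM Tris-HCl pH 8, 0.01% Tween 20. Started with 1 mM NAD+ and 30 uM prostaglandin E2; NADH fluorescence (360/450 nm) read 5 times over 30-s intervals, last minus first.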
ALDH1A1 block = ALDH1A1 (human) enzyme inhibition | P00352 | Potency, µM (series often up to 75.3 µM), hits mostly inhibitors | 7.3% of 220,000 active | Purified ALDH1A1, NADH fluorescence, propionaldehyde substrate | AID 1030; active = well fitted inhibition curve with a large enough effect, not every such curve was filed as active; inconclusive = small, poorly fitted or top-dose-only effect, or another doubt; inactive = no such curve, though single readings can be large or run the other way
Tau fibril FP = blocks human tau fibril formation measured by polarization; Potency, µM (series often up to 57.7 µM), actives largely listed as inhibitors; AID 1468; 0.39% of 280,000 active; P10636; K18 P301L tau heparin fibrillization, Alexa594 FP, 6 h; note: nearly all actives have a fitted effect of over 55% in size
Target sequence (P10636 561-689 P618L limits assumed): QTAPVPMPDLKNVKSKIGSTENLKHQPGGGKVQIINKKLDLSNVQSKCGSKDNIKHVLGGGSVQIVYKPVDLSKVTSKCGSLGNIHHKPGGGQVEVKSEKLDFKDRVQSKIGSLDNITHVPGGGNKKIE
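Steps: dispense K18 P301L tau (15 uM plus 0.24 uM Alexa 594 tracer, final) in pH 7 sodium acetate; add compound; add heparin (20 uM final); incubate 6 hr, 37 C; add ThT (30 uM final); after 1 hr ambient, read FP.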
Tau fluor counter = counter-screen for tau fibril formation inhibitors; tau K18 P301L Alexa594 fluorescence, heparin fibrillization; Potency, µM (highest dose often 57.7 µM); 0.93% of 280,000 active; AID 1463; note: nearly all actives have a fitted effect of over 55% in size
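Human tau K18 P301L (15 uM unlabeled, 0.24 uM Alexa 594-labeled) in 100 mM sodium acetate pH 7 with 20 uM heparin, 6 hr at 37 C. ThT 30 uM added, 1 hr ambient; Alexa 594 FP and total fluorescence read at 555/632 nm.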
Tau fibril ThT = inhibitors of human tau fibril formation, thioflavin T binding. P10636. Potency, µM (top dose mostly 57.4 µM), hits mostly inhibitors. 2.1% of 270,000 active. recombinant tau K18 P301L (four-repeat tau fragment), heparin-induced fibrillization, ThT fluorescence; note: nearly all actives have a fitted effect of over 55% in size
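Heparin-induced fibrillization of the P301L-mutant K18 repeat-domain fragment of human tau was followed by ThT binding in quantitative high-throughput format.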
KDM4E inh = JMJD2E (human) inhibition | B2RXH2 | JMJD2E catalytic domain, FDH-coupled NADH fluorescence (FDH is formaldehyde dehydrogenase) | Potency, µM (series often up to 57.1 µM), usual class: inhibitors | 1.6% of 230,000 active; active = well fitted inhibition curve with a large enough effect, not every such curve was filed as active; inconclusive = small, poorly fitted or top-dose-only effect, or another doubt; inactive = no such curve, though single readings can be large or run the other way; note: nearly all actives have a fitted effect of over 50% in size
Target sequence (B2RXH2 1-337 limits assumed): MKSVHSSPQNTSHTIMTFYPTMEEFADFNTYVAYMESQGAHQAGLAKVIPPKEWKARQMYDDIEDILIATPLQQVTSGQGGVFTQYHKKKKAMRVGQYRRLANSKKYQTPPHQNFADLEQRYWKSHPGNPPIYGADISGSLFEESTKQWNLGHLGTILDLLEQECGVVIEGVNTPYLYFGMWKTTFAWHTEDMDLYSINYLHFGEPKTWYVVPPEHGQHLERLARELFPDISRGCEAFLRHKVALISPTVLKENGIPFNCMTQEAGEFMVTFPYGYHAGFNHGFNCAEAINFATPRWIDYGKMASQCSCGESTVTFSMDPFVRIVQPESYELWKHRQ
Hits are given with their value; - = inactive; ? = inconclusive; . = no result shown; [ ] = dose if it differs, or a comment. Rows were chosen to be rich in hits. Some 9.9% of all compounds tested hit in one or more screens of this group. Unless noted, calls come from the whole dose curve; as a rule, active = well fitted curve in the direction sought with a large enough effect; inconclusive = small, poorly fitted or top-dose-only effect, or another doubt; inactive = no such curve, though single readings can be large; an effect the other way counts as inactive or inconclusive.

SMILES	HPGD block	ALDH1A1 block	Tau fibril FP	Tau fluor counter	Tau fibril ThT	KDM4E inh
COc1ccc(C(=O)/C=C/c2ccc(O)cc2)c(O)c1CC=C(C)C	-	-	?	15.8µM[quencher]	25.1µM	-
COC(=O)c1ccc(C2Nc3ccc(/C(C)=N/NC(=O)C(OC)c4ccccc4)cc3C3C=CCC32)cc1 (stereo not given)	?	?	-	-	?	?
CCN1/C(=C/c2ccc3cc(C)ccc3[n+]2CC)Sc2cc(C)c(C)cc21	.	-	?	?	7.08µM	?
COCCN(C(=O)CCc1ccc(OC)cc1)c1nnc(-c2ccncc2)s1	.	22.4µM	-	-	-	?
COc1ccc(C)c2sc(N(Cc3cccnc3)C(=O)CCc3ccccc3)nc12	.	.	-	-	?	.
O=C(NC1CCCCC1)C1CCC(CNS(=O)(=O)c2cccc3nsnc23)CC1 (stereo not given)	-	?	-	-	-	-
COc1ccc(OC)c(NC(=O)Cc2c(C(=O)O)n(C)c3ccc(C)cc23)c1	.	.	-	-	?	.
N#CC1(Cc2ccc(Cl)cc2)c2ccccc2C=CN1C(=O)c1ccccc1 (stereo not given)	-	?	-	-	-	-
COc1ccc(-c2nc3sc(CCNC(=O)c4ccc(C(C)(C)C)cc4)c(C)n3n2)cc1	.	.	-	-	-	.
COc1ccc(Nc2ncnc3sc(-c4ccccc4)cc23)cc1OC	?	?	?	14.1µM[quencher]	?	?
O=C(CCl)Oc1ccc2occ(C(=O)c3cccs3)c2c1	-	0.794µM	?	-	?	-
O=C(c1ccccc1)c1c2c(cc3sc4ccccc4[n+]13)-c1cccc3cccc-2c13	-	-	?	?	6.3µM	16µM
Cc1nnc(SCc2ccc(Cl)cc2Cl)[nH]c1=O	16µM	-	-	-	-	-
O=C(CN1C(=O)C(c2ccc(F)cc2)=NC12CCCCCC2)Nc1ccc(F)c(Cl)c1	.	.	?	-	-	.
O=C1c2ccccc2-c2nc3ccccc3nc21	-	12.6µM	?	?	20µM	-
CC(=O)OCC1=C(C(=O)O)N2C(=O)C(NC(=O)c3ccc(COc4cccc(Cl)c4Cl)o3)C2SC1 (stereo not given)	.	?	?	-	?	-
O=C(NCc1cccnc1)c1nn2cccnc2c1Cl	.	-	-	-	-	-
Cc1ccc(Cn2c(SCc3ccc(C(=O)N4CCCCCC4)cc3)nc3ccncc32)cc1	.	.	-	-	-	.
Cc1ccc2c(c1)Sc1c(ccc3ccccc13)N2	.	-	-	14µM[quencher]	3.2µM	-
Cn1c(-c2ccccc2)cnc1SCC(=O)N1CCCc2ccccc21	-	10µM	-	-	-	-
c1ccc(-n2c(SCC3CCCCO3)nnc2-c2cnccn2)cc1 (stereo not given)	28.2µM	?	-	-	-	-
Cc1cc(Nc2cccc(Cl)c2)nc2ccc(NC(=O)Cc3c(F)cccc3Cl)cc12	.	.	-	7.9µM[quencher]	?	.
NNC(=O)/C(=N/Nc1ccccc1)S(=O)(=O)c1ccc(Cl)cc1	-	12.6µM	-	-	?	-
O=C(CSc1nc(-c2ccccc2)no1)N1CCN(c2ccc(F)cc2)CC1	.	.	-	-	-	.
O=C(Nc1ccc(Cl)cc1)N1CCN(c2ccccc2)CC1	-	-	-	-	-	-
SMILES	HPGD block	ALDH1A1 block	Tau fibril FP	Tau fluor counter	Tau fibril ThT	KDM4E inh
C=CCn1c(O)c(/C=C2\C=NN=C2c2ccccc2)sc1=S	.	-	?	?	?	-
CCOC(=O)N1CCN(C(=O)C2CCN(S(=O)(=O)CC)CC2)CC1	.	-	?	25.1µM[quencher]	-	-
COC(=O)[C@@]1(Cc2ccccc2)[C@H]2c3cc(C(=O)N(C)C)n(C[C@H](O)CO)c3C[C@H]2CN1C(=O)c1ccccc1	-	-	-	-	-	?
CCOC(=O)c1c(/N=C/C2=C(O)CCCC2=O)sc(C)c1C	-	-	-	-	?	-
Cc1ccc(CSc2nc3c(c(=O)[nH]2)C(c2cccc(F)c2F)CC(=O)N3)cc1 (stereo not given)	.	.	-	-	-	.
CC1(C)CCC[C@]2(C)C3CC(=O)O[C@@]3(C)CC[C@H]12 (stereo not given in full)	-	20µM	-	-	-	-
CC(C)(C)OC(=O)N1CCN(c2ccc([N+](=O)[O-])cc2)CC1	.	?	-	-	3.98µM	-
Cc1cc(C)cc(N(C(=O)c2ccccn2)C(C(=O)NC2CCCCC2)c2cccs2)c1 (stereo not given)	-	-	-	-	-	-
CCN(CC)C(=O)c1sc2c(c1C)c(=O)n(CCc1ccccc1)c(=O)n2Cc1ccc(F)cc1Cl	.	.	-	-	-	.
COc1ccc(C(=O)NC(=S)Nc2nnn(C)n2)cc1	-	11µM	-	-	-	-
CCOc1ccc(CNC(=O)C2CCN(c3nn4c(=O)cc(C)nc4s3)CC2)cc1	.	.	-	-	?	.
